Bioassay records: PubChem BioAssay, several laboratories
aSyn UTR inh: 5' untranslated region of α-synuclein, MLPCN primary screen; 300,000 compounds, 0.82% hits; inhibition, % (tested at 7.5 µM); alpha-synuclein 5'UTR reporter, inhibitor activity; in the data active means inhibition above about 60%;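 further: H4 neuroglioblastoma cells stably carrying SNCA 5'UTR luciferase fusion; 0% = DMSO wells and 100% = positive control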
ANO1 block: inhibitors of mouse TMEM16A calcium-activated chloride channel | 310,000 compounds, 1.2% hits | normalized B-score (activity score, 25-100; higher = stronger inhibition) at 10 µM | HEK293 TMEM16A/YFP iodide influx fluorescence, ionomycin | AID 588511;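 active means ratio plate-corrected score three or more library SD toward inhibition, starting fluorescence score within five deviations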;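 further: score derived from kinetic fluorescence span divided by baseline fluorescence per well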
Target sequence (Q8BHY3 whole entry, looked up): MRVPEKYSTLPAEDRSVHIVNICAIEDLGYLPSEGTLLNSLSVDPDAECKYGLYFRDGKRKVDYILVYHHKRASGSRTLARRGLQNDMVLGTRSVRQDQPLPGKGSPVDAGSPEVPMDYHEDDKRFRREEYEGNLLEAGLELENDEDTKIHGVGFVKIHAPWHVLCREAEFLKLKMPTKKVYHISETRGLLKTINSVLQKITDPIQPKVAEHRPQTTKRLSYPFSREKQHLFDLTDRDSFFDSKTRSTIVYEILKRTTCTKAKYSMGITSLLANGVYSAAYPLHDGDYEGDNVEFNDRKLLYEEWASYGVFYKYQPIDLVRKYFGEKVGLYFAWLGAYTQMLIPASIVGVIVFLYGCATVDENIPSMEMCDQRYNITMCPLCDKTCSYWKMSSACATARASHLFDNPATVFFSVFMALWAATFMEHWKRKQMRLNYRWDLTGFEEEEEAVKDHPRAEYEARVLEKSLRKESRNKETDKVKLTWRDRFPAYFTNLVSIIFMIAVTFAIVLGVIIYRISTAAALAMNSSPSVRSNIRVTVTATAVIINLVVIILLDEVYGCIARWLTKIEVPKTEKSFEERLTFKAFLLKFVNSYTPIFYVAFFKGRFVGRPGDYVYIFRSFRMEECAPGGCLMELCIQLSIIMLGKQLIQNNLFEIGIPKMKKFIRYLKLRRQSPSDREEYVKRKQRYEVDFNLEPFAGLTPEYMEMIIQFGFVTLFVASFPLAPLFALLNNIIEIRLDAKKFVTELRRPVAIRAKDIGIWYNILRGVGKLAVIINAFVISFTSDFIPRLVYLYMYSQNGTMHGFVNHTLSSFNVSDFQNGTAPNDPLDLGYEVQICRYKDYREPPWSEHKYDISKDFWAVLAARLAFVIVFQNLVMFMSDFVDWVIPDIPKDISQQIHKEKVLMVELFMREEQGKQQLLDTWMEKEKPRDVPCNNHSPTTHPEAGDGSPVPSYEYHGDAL
KLF5 inh: inhibitors of KLF5 expression; inhibition, % at 5 µM; AID 1700; 290,000 compounds, 0.23% hits; DLD-1 KLF5 promoter-luciferase reporter, luminescence;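 active means inhibition above a per-plate limit of that plate's mean compound inhibition plus 3 SD, cut at about 60% in these data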;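 further: 0% = DMSO wells and 100% = LY294002 at 200 µM; higher means less KLF5 promoter-driven luciferase light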
Jurkat NFkB inh: lowers PMA/ionomycin-induced NF-kB signal in Jurkat cells; PMA/ionomycin-induced NF-kB luciferase reporter, luminescence; inhibition, % at 4 µM; 330,000 compounds, 0.53% hits; AID 435003; in the data active means inhibition above about 50%
ANO1 activ: mouse TMEM16A channel activation, primary screen; Q8BHY3; HEK293 TMEM16A/YFP-H148Q/I152L, iodide quench fluorescence; active compounds read low; AID 623877; B-score at 10 µM; 340,000 compounds, 0.3% hits;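 active means fluorescence-ratio B-score plate-corrected deviation score at least 3 library SD below zero, with starting fluorescence score within 5 deviations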;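 further: channel opened by trigger with iodide after compound preincubation; score built on the fluorescence ratio of max minus min over baseline; more negative score means more quench and so TMEM16A activation or potentiation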
697 NFkB inh: inhibitors of the PMA/ionomycin-induced NF-kB reporter in 697 B cells; inhibition, % at 4 µM; 697 B-cell NF-kB luciferase reporter, 16 h; 330,000 compounds, 0.33% hits; AID 435022; in the data active means inhibition above about 35%
Jurkat NFkB conf: inhibitors of the PMA/ionomycin-induced NF-kB reporter in Jurkat cells, retest; AID 435020; shares compounds with Jurkat NFkB inh; 2,700 compounds, 27% hits; Jurkat NF-kB luciferase, 16 h; inhibition, % at 4 µM;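 active means inhibition reaching about 45% at 4 µM in either replicate, limit read from the data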;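 further: plate controls were PMA/ionomycin stimulated DMSO wells for no effect and unstimulated DMSO wells for full effect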
Active calls of the source: *. Sampled rows, rich in hits. Any-hit rate of the full collection: about 2.5%.

`CCOC(=O)C1CCN(S(=O)(=O)c2ccccc2)CC1` gave aSyn UTR inh 8, ANO1 block inactive, KLF5 inh -11, Jurkat NFkB inh 16, ANO1 activ inactive and 697 NFkB inh -6.
For O=C(Nc1nc(-c2ccccc2)cs1)C1CCCO1 (stereo unspecified) the results were aSyn UTR inh -66, ANO1 block inactive, KLF5 inh -58, Jurkat NFkB inh -21, ANO1 activ inactive and 697 NFkB inh -1.
Screening Cc1cn(CC(=O)NCc2ccc(N(C)C)cc2)c(=O)[nH]c1=O returned ANO1 activ inactive.
`C(=N\Nc1ccccn1)/c1ccc2c(c1)OCCO2` gave aSyn UTR inh -38, ANO1 block inactive, KLF5 inh -149, Jurkat NFkB inh -172, ANO1 activ inactive, 697 NFkB inh -213 and Jurkat NFkB conf -106.
CCCCC[C@@H]1C=C(C(=O)O)[C@H](c2ccc(Br)cc2)N1S(=O)(=O)c1ccc(C)cc1 was read as Jurkat NFkB inh 8 and 697 NFkB inh 8.
For CCN[C@H]1CN(CCCOC)S(=O)(=O)c2sc(S(N)(=O)=O)cc21 the results were ANO1 block inactive, Jurkat NFkB inh -1, ANO1 activ inactive and 697 NFkB inh 22.
O=C(Nc1ccc(-c2nc3ccccc3o2)cc1)c1cccnc1 was read as aSyn UTR inh -133, ANO1 block inactive, KLF5 inh -169, Jurkat NFkB inh -100, ANO1 activ inactive and 697 NFkB inh -196.
Screening COc1ccc(OC)c(C(c2c(O)nc(SC)[nH]c2=O)c2c(O)nc(SC)[nH]c2=O)c1 returned aSyn UTR inh -3, ANO1 block inactive, KLF5 inh -23, Jurkat NFkB inh -68, ANO1 activ inactive and 697 NFkB inh -88.
Cc1cc(/N=C/C=C2/N(C)c3ccccc3C2(C)C)n(CCC#N)n1 was read as ANO1 activ inactive.
Cc1ccc(-c2nc(CSCC(=O)NCC3CCCO3)c(C)o2)cc1 (stereo unspecified) was read as aSyn UTR inh 13, ANO1 block inactive, KLF5 inh -15, Jurkat NFkB inh -8, ANO1 activ inactive and 697 NFkB inh 17.
Screening COc1ccc(N(C)C(=O)c2cn(CC(C)C)c(=O)c3cc(OC)c(OC)cc23)cc1 returned aSyn UTR inh 12, ANO1 block inactive, KLF5 inh -34, Jurkat NFkB inh -17, ANO1 activ inactive and 697 NFkB inh 11.
For O=C(CCS(=O)(=O)c1ccccc1)Nc1cccc(-c2nc3ccccc3s2)c1 the results were aSyn UTR inh -135, ANO1 block inactive, KLF5 inh -105, Jurkat NFkB inh 17, ANO1 activ inactive and 697 NFkB inh -52.
Screening Cc1oc(-c2ccc(Cl)cc2)nc1CS(=O)CC(=O)NCc1ccco1 (stereo unspecified) returned aSyn UTR inh 9, ANO1 block inactive, KLF5 inh -16, Jurkat NFkB inh 16, ANO1 activ inactive and 697 NFkB inh -13.
CCOc1ccc(CCNc2nc3ccccc3n3cnnc23)cc1OCC was read as aSyn UTR inh 25, ANO1 block inactive, KLF5 inh -13, Jurkat NFkB inh 5, ANO1 activ inactive and 697 NFkB inh -7.
`Cc1ccc(NC(=O)CSCc2cc(=O)n3ccsc3n2)c(C)c1` gave aSyn UTR inh 18, ANO1 block inactive, KLF5 inh -43, Jurkat NFkB inh -8, ANO1 activ inactive and 697 NFkB inh 11.
Screening N=c1c(C(=O)NC2CCCCC2)cc2c(=O)n3ccccc3nc2n1CCc1ccccc1 returned aSyn UTR inh -40, ANO1 block inactive, KLF5 inh -18, Jurkat NFkB inh 58*, ANO1 activ inactive, 697 NFkB inh 4 and Jurkat NFkB conf -51.
For Cc1cc(/C=C2\SC(=O)N(C)C2=O)c(C)n1-c1ccc(S(N)(=O)=O)cc1 the results were aSyn UTR inh -48, ANO1 block inactive, KLF5 inh -52, Jurkat NFkB inh -10, ANO1 activ inactive and 697 NFkB inh -12.
O=C1CC(c2cc(Br)ccc2F)c2cc3c(cc2N1)CCC3 (stereo unspecified) was read as aSyn UTR inh 65*, ANO1 block inactive, KLF5 inh 0, Jurkat NFkB inh 73*, ANO1 activ inactive, 697 NFkB inh 8 and Jurkat NFkB conf 48*.
`COc1cccc(C(=O)Nc2ccccc2N2CCN(C(=O)c3ccccc3)CC2)c1` gave Jurkat NFkB inh 2, ANO1 activ inactive and 697 NFkB inh -3.
Cc1ccc(N2CCN(S(=O)(=O)c3ccc4c(c3)NC(=O)C(C)C(=O)N4)CC2C)cc1 (stereo unspecified) was read as aSyn UTR inh 36, ANO1 block inactive, KLF5 inh -7, Jurkat NFkB inh 6, ANO1 activ inactive and 697 NFkB inh -2.
O=C(NC(=S)Nc1ccc2c(c1)OCCO2)c1ccccc1 was read as aSyn UTR inh -43, ANO1 block inactive, KLF5 inh -73, Jurkat NFkB inh -210, ANO1 activ inactive, 697 NFkB inh -235 and Jurkat NFkB conf -99.
For O=C(Nc1ccc(-c2nc3cccnc3s2)cc1)c1cccnc1Cl the results were aSyn UTR inh -9, ANO1 block inactive, KLF5 inh -102, Jurkat NFkB inh -166, ANO1 activ inactive, 697 NFkB inh -237 and Jurkat NFkB conf -96.
`O=C(Nn1c(SCc2cccc([N+](=O)[O-])c2)nc2ccccc2c1=O)c1ccccc1` gave aSyn UTR inh -145, ANO1 block inactive, KLF5 inh -13, Jurkat NFkB inh -79, ANO1 activ inactive and 697 NFkB inh -80.
`COc1cc(C2C(C#N)=C(N)Oc3cc(N(C)C)ccc32)cc2c1OCO2` (stereo unspecified) gave aSyn UTR inh 59, ANO1 block inactive, KLF5 inh -33, Jurkat NFkB inh 67*, ANO1 activ inactive, 697 NFkB inh -107 and Jurkat NFkB conf 48*.
CCn1cc(CN2CCCC(C(=O)Nc3ccc(-c4cscn4)cc3)C2)cn1 (stereo unspecified) was read as aSyn UTR inh 8, ANO1 block inactive, KLF5 inh -41, Jurkat NFkB inh 1, ANO1 activ inactive and 697 NFkB inh -8.
O=C(Nc1ccccc1)c1ccc2ccccc2n1 was read as aSyn UTR inh -178, ANO1 block inactive, KLF5 inh -4, Jurkat NFkB inh -168, ANO1 activ inactive, 697 NFkB inh -22 and Jurkat NFkB conf -92.
For COc1cc(/C=N/O)ccc1OCc1ccc(Cl)cc1 the results were aSyn UTR inh -97, ANO1 block inactive, KLF5 inh -254, Jurkat NFkB inh -177, 697 NFkB inh -218 and Jurkat NFkB conf -187.
Screening NC(=O)c1cc(S(=O)(=O)Nc2ccccc2)cs1 returned aSyn UTR inh -9, ANO1 block inactive, KLF5 inh -30, Jurkat NFkB inh 14, ANO1 activ inactive and 697 NFkB inh 2.
